From PubChem BioAssay AID1233 (SRMLSC, 2008)
Measured potencies and affinities stand elsewhere. Active and inactive are the calls of the source.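 How the source made its calls: active means a dose-response curve fit returns a half-maximal inhibitory concentration, extrapolated values included; inactive means the fit returns no such concentration.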

Biological target: HMG-CoA reductase [Enterococcus faecalis] (UniProt Q9FD70)
Assay: class II HMG-CoA reductase inhibition potency – biochemical, Enterococcus faecalis, confirmation (AID 1233)
Settings: purified E. faecalis HMGR, NADPH absorbance 340 nm kinetics; series mostly up to 100 µM

outcome, inactive:
CN(C)C(CNC(=O)CCOc1ccccc1)c1ccco1 (stereo not drawn)
CN(C)c1ccc2c3c(ccc(N(C)C)c13)COC2
CCOC(=O)c1sc(NC(=O)CSc2n[nH]c(CC)n2)nc1C
O=C(Cn1cccc1C(=O)c1ccccc1)NCc1ccco1
O=C(CC1SCCNC1=O)Nc1ccc(F)c(Cl)c1 (stereo not drawn)
O=C(NCCOc1ccccc1Cl)C(=O)c1c[nH]c2ccccc12
O=c1cc(CSc2ccc([N+](=O)[O-])cc2)nc2sccn12
COc1cccc(Nc2nc(C)cc(C)c2C#N)c1
O=C(OCC(=O)N1CCN(C(=O)c2ccco2)CC1)c1cc(-c2ccco2)nc2ccccc12
COc1ccccc1C(=O)N/C(=C/c1ccc(Br)cc1)C(=O)NCC(=O)O
Cc1cc(=O)[nH]c(SCCOc2ccc3c(c2)CCC3)n1
COc1ccc(N2CCN(C(=O)C3CCC(Cn4c(=S)[nH]c5ccccc5c4=O)CC3)CC2)cc1 (stereo not drawn)
Cc1cnc(NC(=O)c2cc3ccccc3o2)s1
Cn1c(SCC(=O)N2CCCC2=O)nnc1-c1ccccc1F
Cc1cccc(C(=O)NC2CCN(C(=O)Nc3ccccc3C)CC2)c1
N#CC(c1ccc(Cl)cc1)c1nc2ccccc2nc1C(F)(F)F (stereo not drawn)
CC1SC(c2ccc(Cl)cc2)NC1=O (stereo not drawn)
O=C(CSc1nnnn1-c1ccccc1)Nc1ccc(N2CCOCC2)c(Cl)c1
O=C(C1c2ccccc2C(=O)N2CCc3ccccc3C12)N1CCN(Cc2ccccc2)CC1 (stereo not drawn)
CC(C)OC(=O)CC(NC(=O)OC(C)(C)C)c1ccccc1 (stereo not drawn)
CCCCN(C(=S)Nc1cccc(C)c1C)c1c(N)n(CCC)c(=O)[nH]c1=O
COCCNC(=O)C(c1ccccc1C)N(C(=O)Cn1nnc2ccccc21)c1cccnc1 (stereo not drawn)
COc1ccc(C)cc1NC(=O)C(Sc1nnnn1C)c1ccccc1 (stereo not drawn)
COc1ccccc1N(CC(O)CN(c1ccccc1)S(C)(=O)=O)S(=O)(=O)c1ccccc1 (stereo not drawn)
CC(=O)Nc1ccc(Cc2nc3ccccc3[nH]2)cc1
CC1(C)CNC(=O)c2sc(NC(=O)c3ccccc3)nc2C1
CC(=O)Nc1ccc(C(=O)CSc2nnc(Cc3ccccc3)o2)cc1
Fc1ccc(-c2csc3[n+]2CCS3)cc1
COC1(OC)N=C(NC(=O)Nc2ccccc2)C2(C#N)C(c3ccccc3)C12C#N (stereo not drawn)
Cn1c(CN2CCCC2)c(C#N)c2ccccc21
Fc1ccccc1CSc1nncn1NC/C=C/c1ccccc1
CCN1CCCC1CNCC(O)COc1ccc(C(C)(C)C)cc1C (stereo not drawn)
COc1ccccc1/C=C/C(=O)OCC(=O)Nc1c(F)cccc1F
COc1ccc(CN2CCNC(=O)C2CC(=O)NCCc2c[nH]c3ccccc23)c(OC)c1 (stereo not drawn)
O=C(NCc1ccc2[nH]c3c(c2c1)CCCC3)c1ccc(S(=O)(=O)N2CCCC2)cc1
COc1cccc(NC(=O)c2cc(-c3ccncc3)nc3c(C)cc(C)cc23)c1
CC(C)OCP(=O)(c1ccccc1)c1ccccc1
CCN(CC)c1ccc(/C=N/NS(=O)(=O)c2cccc([N+](=O)[O-])c2)cc1
